The source of these data is PubChem BioAssay (EPA / NIEHS).

Values joined by “and” are separate entries in the source; they are usually repeats but may differ in a detail not shown here. Equal values may be shown once. Records with an inconclusive call do not appear. The source holds several records for some structures; these can differ, active in one and inactive in another. Active and inactive are the calls of the source. Rule for the calls, unless noted: active = hit-call score of the fitted dose curve at least 0.9, where 1 is the maximum; inactive = score below 0.9.

The nature of experiment [1]: CCTE_Harrill_HTTr_Apoptosis_MCF7: CCTE's 6-hour Apoptosis Assessment for the High-Throughput Transcriptomics (HTTr) Platform, in MCF-7 cells cultured in DMEM + 10% fetal bovine serum, Harrill Lab (AID 2284011). In short, it runs like this:
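MCF-7 cells in DMEM + 10% fetal bovine serum were exposed to chemicals for 6 hours over an eight-point dilution series. Caspase-3/7 activation was imaged by high content imaging with CellEvent Caspase 3/7 Green; bidirectional fitting used DMSO as baseline.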

Experiment [2] can be described thus: CCTE_Harrill_HTTr_CellCount_MCF7: CCTE's Cell Proliferation Assessment for the High-Throughput Transcriptomics (HTTr) Platform, Harrill Lab (AID 2284012; active = hit-call score of the fitted dose curve at least 0.9, where 1 is the maximum;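 note: intended direction is loss of nuclei count meaning fewer cells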). The method in brief: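 For this full-screen endpoint, MCF-7 cultures received eight compound dilutions for six hours. Well nuclei counts from Hoechst imaging were analyzed relative to DMSO.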
The nature of experiment [3]: CCTE_Shafer_MEA_acute_burst_number: CCTE's Neural Acute Assay for Single-Electrode Bursts, Shafer Lab (AID 2284013). The method in brief: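 Burst totals were derived with adaptive spike detection (8x rms threshold) on filtered signals from rat cortical cultures; change relative to pre-treatment baseline after 40-min compound exposure (0.03-40 uM) was fitted in the negative direction against DMSO.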

Experiment [4] is described as follows: CCTE_Shafer_MEA_acute_per_burst_spike_number_mean: CCTE's Neural Acute Assay for Average Number of Spikes Per Burst, Shafer Lab (AID 2284015).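 Note: hits are decreases in mean spikes per burst versus baseline.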 The method in brief: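 Primary rat cortical neurons on 48-well MEA plates, treated on DIV 13 or 15 at 0.03-40 uM. Spontaneous activity recorded 40 min before and 40 min after compound at 37 C; percent change in mean spikes per single-electrode burst per well, fitted in the loss direction versus DMSO.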

A short description of experiment [5]: CCTE_Shafer_MEA_acute_interburst_interval_mean: CCTE's Neural Acute Assay for Mean Interburst Interval, Shafer Lab (AID 2284016).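 Note: percent change of mean interburst interval versus each well's own pre-dose baseline; curves fitted for decrease in interburst interval relative to DMSO.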 In short, it runs like this: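 Primary rat cortical neurons on 16-electrode MEA wells were recorded 40 min at baseline on DIV 13 or 15, then 40 min after compound (0.03-40 uM), at 37 C. Value is percent change in mean interburst interval per well, DMSO as negative control.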

The nature of experiment [6]: CCTE_Shafer_MEA_acute_burst_percentage_mean: CCTE's Neural Acute Assay for Percentage of Spikes in a Burst, Shafer Lab (AID 2284017).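 For AC50: curve fitted for loss of signal so potency reflects decreased burst percentage.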 The method in brief:
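Primary rat cortical neurons on 16-electrode MEA wells; 40 min baseline recorded at DIV 13 or 15, then 40 min after compound (0.03-40 uM) at 37 C. Well-mean fraction of spikes in single-electrode bursts; percent change from baseline, DMSO as negative control.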

Experiment [7] can be described thus: CCTE_Shafer_MEA_acute_burst_percentage_std: CCTE's Neural Acute Assay for Standard Deviation of Burst Percentage, Shafer Lab (AID 2284018).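 Note: fitted in the negative direction so actives lower burst percentage SD.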 The method in brief: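 Primary rat cortical neurons on 16-electrode MEA wells were recorded 40 min at baseline (DIV 13 or 15), then 40 min after compound (0.03-40 uM), at 37 C. Well value is SD across electrodes of spikes-in-bursts/total spikes; endpoint is percent change, DMSO-referenced.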

The nature of experiment [8]: CCTE_Shafer_MEA_acute_per_network_burst_spike_number_std: CCTE's Neural Acute Assay for Standard Deviation of Number of Spikes in a Network Burst, Shafer Lab (AID 2284020).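 Note: fitted for decrease in spike-number SD versus DMSO so actives lower it.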 In short, it runs like this:
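Acute MEA exposure, rat cortical neurons, 0.03-40 uM. Per-well % change versus own baseline; DMSO as negative control.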

Experiment [9] can be described thus: CCTE_Shafer_MEA_acute_per_network_burst_electrodes_number_mean: CCTE's Neural Acute Assay for Mean Number of Electrodes in a Network Burst, Shafer Lab (AID 2284021).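 Note: curves fitted for decreases only so hits reduce electrodes per burst.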 In short, it runs like this: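 Rat primary cortical neurons on 16-electrode MEA wells were recorded 40 min at baseline on DIV 13 or 15, then 40 min after compound (0.03-40 uM), at 37 C. Value is percent change per well, fitted in loss direction versus DMSO.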

Experiment [10] in a line: CCTE_Shafer_MEA_acute_network_burst_percentage: CCTE's Neural Acute Assay for Percentage of Network Bursts, Shafer Lab (AID 2284022).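 Note: curves fitted for loss so actives lower network burst percentage.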 The method in brief: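 Primary rat cortical neurons on 16-electrode MEA wells, treated on DIV 13 or 15 with compound (0.03-40 uM); 40-min baseline and 40-min post-exposure recordings at 37 C. Value is percent change in spikes within network bursts versus baseline, DMSO negative control.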

Experiment [11] is described as follows: CCTE_Shafer_MEA_acute_cross_correlation_area: CCTE's Neural Acute Assay for Area of Cross Correlation, Shafer Lab (AID 2284024).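 Note: area under pooled inter-electrode spike cross-correlation near zero lag as percent change from own baseline; curves fitted for loss of cross-correlation area so actives lower synchrony.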 In short, it runs like this:
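Primary rat cortical neurons on 48-well MEA plates (16 electrodes/well) were recorded 40 min at baseline on DIV 13 or 15, then 40 min with compound (0.03-40 uM) at 37 C; cross-correlation area expressed as percent change from baseline.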

Experiment [12] can be described thus: CCTE_Shafer_MEA_acute_synchrony_index: CCTE's Neural Acute Assay for Synchrony, Shafer Lab (AID 2284027).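 Note: network synchrony index of spontaneous spiking in primary rat cortical neurons on MEAs; fitted for loss of signal so actives lower synchrony relative to DMSO.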 In short, it runs like this:
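Acute exposure of rat primary cortical neurons (DIV 13 or 15) at 0.03-40 uM. Synchrony index, 40 min before vs after, as % change relative to DMSO control.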

Experiment [13] addresses Estrogen receptor (Homo sapiens) (UniProt P03372). The experiment is described as follows: CCTE_Deisenroth_AIME_384WELL_LUC_Active: CCTE's 384-well Estrogen Receptor Transactivation Assay with AIME metabolic competence (ERTA luciferase; metabolism positive), Deisenroth Lab (AID 2284030; active = hit-call score of the fitted dose curve at least 0.9, where 1 is the maximum). In short, it runs like this: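 Test chemicals (10-point series, 0.002 - 200 uM) were preincubated 2 hours with alginate-immobilized phenobarbital/beta-naphthoflavone-induced male Sprague Dawley rat liver S9; conditioned medium then went onto VM7Luc4E2 breast cells for 24 hour. Luciferase gain-of-signal fitted relative to 17beta-estradiol.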

Experiment [14] is described as follows: CCTE_Shafer_MEA_dev_firing_rate_mean: CCTE's Neural Network Formation Assay for Mean Firing Rate, Shafer Lab (AID 2284031).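 For AC50: curve fitted for loss of firing so AC50 reflects decreased mean firing rate.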 The method in brief: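 Extracellular spike frequency, AUC over DIV 5–12 recordings, in rat cortical neuron MEA cultures dosed from plating; loss direction vs DMSO.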
A short description of experiment [15]: CCTE_Shafer_MEA_dev_per_burst_spike_percent: CCTE's Neural Network Formation Assay for Percent of Spikes in a Burst, Shafer Lab (AID 2284032).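 Note: fitted as a decrease in burst spike percentage below DMSO baseline.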 The method in brief:
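Value is trapezoidal AUC over recordings on days 5, 7, 9 and 12 of the well-mean fraction of spikes falling in single-electrode bursts; rat cortical cultures exposed continuously from plating, treatment renewed DIV 5 and 9, fitted downward against DMSO.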

The nature of experiment [16]: CCTE_Deisenroth_AIME_384WELL_CTox_Active: Cytotoxicity Assessment (CTOX) in CCTE's 384-well Estrogen Receptor Transactivation Assay with AIME metabolic competence (metabolism positive), Deisenroth Lab (AID 2284037; active = hit-call score of the fitted dose curve at least 0.9, where 1 is the maximum;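 note: chemicals first conditioned 2 h by alginate-bound induced rat liver S9 before cells; activity means signal loss indicating cell death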). In short, it runs like this:
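VM7Luc4E2 breast cells received medium pre-incubated 2 h with chemical over alginate microspheres holding induced male Sprague Dawley rat liver S9; viability read 24 h later by protease-substrate fluorescence. Loss of signal, bidirectional fit, 0.002–200 uM.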

Experiment [17] has as its target Estrogen receptor (Homo sapiens) (UniProt P03372). In words: CCTE_Deisenroth_AIME_96WELL_LUC_Active: CCTE's 96-well Estrogen Receptor Transactivation Assay with AIME metabolic competence (ERTA luciferase; metabolism positive), Deisenroth Lab (AID 2284023; active = hit-call score of the fitted dose curve at least 0.9, where 1 is the maximum). In short, it runs like this: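 Metabolism-positive mode: induced rat hepatic S9 in alginate microspheres conditions test solutions (0.002 - 200 uM, 10 points) for 2 hours. VM7Luc4E2 ER luciferase reporter cells then exposed 24 h; positive-direction fit against 17beta-estradiol, n=4 typical.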

The target is the same in experiment [18]. The experiment is described as follows: CCTE_Deisenroth_AIME_96WELL_LUC_Inactive: CCTE's 96-well Estrogen Receptor Transactivation Assay without AIME metabolic competence (ERTA luciferase; metabolism negative), Deisenroth Lab (AID 2284025; active = hit-call score of the fitted dose curve at least 0.9, where 1 is the maximum). The method in brief: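 Metabolism-negative arm: chemicals (0.002–200 uM, 10 points) incubated 2 h with alginate-water microspheres, then medium moved onto VM7Luc4E2 cells for 24 h luciferase read-out. Positive direction vs 17beta-estradiol; n≥4 experiments.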

The nature of experiment [19]: CCTE_Deisenroth_AIME_96WELL_CTox_Active: Cytotoxicity Assessment (CTOX) in CCTE's 96-well Estrogen Receptor Transactivation Assay with AIME metabolic competence (metabolism positive), Deisenroth Lab (AID 2284028; active = hit-call score of the fitted dose curve at least 0.9, where 1 is the maximum). In short, it runs like this: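 Cytotoxicity in VM7Luc4E2 breast cells after 24 h exposure to medium from a 2 h metabolic pre-incubation with induced rat hepatic S9 in alginate microspheres; fluorescent live-cell protease readout, 10-point series 0.002–200 uM, n=4.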

Sequence of Estrogen receptor (Homo sapiens) (P03372 whole entry, looked up): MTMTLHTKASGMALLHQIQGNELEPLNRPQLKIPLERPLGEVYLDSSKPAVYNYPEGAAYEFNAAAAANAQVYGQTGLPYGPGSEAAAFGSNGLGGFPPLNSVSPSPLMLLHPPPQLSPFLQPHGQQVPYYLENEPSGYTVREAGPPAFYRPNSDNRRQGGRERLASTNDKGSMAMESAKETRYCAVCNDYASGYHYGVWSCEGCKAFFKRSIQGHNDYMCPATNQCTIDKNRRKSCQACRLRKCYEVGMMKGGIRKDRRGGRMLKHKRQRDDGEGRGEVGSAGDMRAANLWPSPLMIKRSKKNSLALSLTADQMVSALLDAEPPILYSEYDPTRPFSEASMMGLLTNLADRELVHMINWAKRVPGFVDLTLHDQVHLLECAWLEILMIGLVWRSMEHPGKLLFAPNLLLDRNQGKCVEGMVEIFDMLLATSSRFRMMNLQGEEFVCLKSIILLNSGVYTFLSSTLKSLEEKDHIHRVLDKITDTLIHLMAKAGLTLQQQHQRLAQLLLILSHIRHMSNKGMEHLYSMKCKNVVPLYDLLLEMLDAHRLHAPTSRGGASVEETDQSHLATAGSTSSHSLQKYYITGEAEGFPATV

With `CC#C[C@]1(O)CC[C@H]2[C@@H]3CCC4=CC(=O)CCC4=C3[C@@H](c3ccc(N(C)C)cc3)C[C@@]21C`, the outcome in [1], in experiment [2], in experiment [3], in experiment [4], in experiment [5] and in experiment [8] was inactive. Besides, the molecule was classed as inactive in experiment [9], in experiment [10], in experiment [11], in experiment [13], in experiment [14] and in experiment [16]. In addition, the AC50 (in general, the concentration at which the activity in the assay is half-maximal) was 1.66 µM (active) in experiment [3]; 32.9 µM (active) in [4]; 4.16 µM (active) in experiment [5]; 16.3 µM (active) and 5.2 µM (active) in experiment [6]; 4.22 µM (active) and 6.02 µM (active) in [7]; 9.84 µM (active) in experiment [8]. Besides, the AC50 in experiment [9] was 7.54 µM (active); in [10], 16.2 µM (active); in experiment [12], 16.2 µM (active) and 7.18 µM (active); in experiment [14], 8.04 µM (active); in experiment [15], 6.81 µM (active) and 22.9 µM (active).
For the molecule `OC1CCC(C2CCCCC2)CC1` (stereo unspecified), the result in [1], in [2], in experiment [3], in experiment [4], in experiment [5] and in experiment [7] was inactive. Also, the molecule was called inactive in [8], in [9], in experiment [10], in [11] and in experiment [12]. Moreover, in experiment [6], the AC50 was 27.3 µM (active).
Turning to `C#C[C@]1(O)CC[C@H]2[C@@H]3CCC4=CC(=O)CC[C@@H]4[C@H]3CC[C@@]21C`, the outcome in experiment [1] and in experiment [2] was inactive.
Regarding `CCCOC(=O)c1ccc(O)cc1`, the result in experiment [1] and in experiment [2] was inactive.
For the molecule `Cc1oc(-c2ccccc2)nc1CCOc1ccc(C[C@H](Nc2ccccc2C(=O)c2ccccc2)C(=O)O)cc1`, the outcome in experiment [1] and in experiment [2] was inactive.
With `Cc1cc(CCN2CCN(c3nsc4ccccc34)CC2)cc2c1NC(=O)CC2(C)C`, the AC50 in experiment [1] was 63.6 µM (active); in experiment [2], 92.2 µM (active); in experiment [4], 20 µM (active); in experiment [5] it was 5.98 µM (active); in [6] it was 32.1 µM (active); in experiment [8] it was 7.3 µM (active). Also, the AC50 in experiment [9] is 32.4 µM (active); in [12] it was 33.4 µM (active). In addition, the molecule was called inactive in [3], in experiment [7], in experiment [10] and in [11].
In the case of `CCc1ccc(CCOc2ccc(CC3SC(=O)NC3=O)cc2)nc1` (stereo unspecified), the outcome in experiment [1], in [2], in experiment [3], in experiment [4], in experiment [5] and in experiment [6] was inactive. For the same molecule, the molecule was called inactive in experiment [7], in [8], in experiment [9], in experiment [10], in [11] and in experiment [12].
In the case of `O=C1OC2(c3ccccc31)c1cc(Br)c(O)c(Br)c1Oc1c2cc(Br)c(O)c1Br`, the AC50 in [1] was 1.92 µM (active). In addition, the call in experiment [2] was inactive.
On to `O=C(/C=C/c1ccc(O)cc1)CC(=O)/C=C/c1ccc(O)cc1`, for which the result in [1], in experiment [2] and in experiment [19] was inactive. The AC50 in experiment [17] was 31.4 µM (active); in [18], 43.2 µM (active).
Regarding `CN1CCN(c2ccccc2/C=C2\SCCN(c3ccc(Cl)c(Cl)c3)C2=O)CC1`, the result in experiment [1], in experiment [3], in [4], in experiment [5], in experiment [7] and in experiment [8] was inactive. In addition, the molecule was classed as inactive in experiment [9], in experiment [10] and in experiment [11]. The AC50 is 77.1 µM (active) in [2], 0.128 µM (active) in experiment [6] and 34 µM (active) in [12].
Turning to `CC(O)C(=O)O` (stereo unspecified), the outcome in experiment [1] was inactive.
Same read-out and setting: the value for `Nc1cccc2c(N)cccc12` was “inactive”.
In the case of `CC[C@H](C)[C@@H](C(=O)O)n1sc2ccccc2c1=O`, the outcome in experiment [1] and in [2] was inactive.
On to `CC(C)(C)CC(C)(C)c1ccc(O)c(-n2nc3ccccc3n2)c1`, for which the outcome in experiment [1] was inactive.
For the molecule `Cc1cc(C)c(O)c(C)c1`, the result in experiment [1] and in experiment [2] was inactive.
For `O=[N+]([O-])c1ccc(O)cc1`, the outcome in [1] and in experiment [2] was inactive.
As to `O=c1c(-c2ccc(O)cc2)coc2cc(O)ccc12`, the outcome in experiment [1], in experiment [2], in [3], in [4], in experiment [5] and in experiment [6] was inactive. In addition, the molecule was classed as inactive in experiment [7], in experiment [8], in [9], in [10], in experiment [11] and in experiment [19]. In [12], the AC50 is 12.2 µM (active).
